# In PubChem BioAssay AID1159580 (chemical genetic matrix, 2015):
# Values joined by “and” are separate entries in the source; they are usually repeats but may differ in a detail not shown here. Identical values can stand only once. The whole screen tested about 5,500 compounds, of which about 2,000 (36%) were called active. Another 18% or so got no clear call; they are omitted. Cut-off read from the data, not from the text of the source: active = normalized growth mostly below about 0.91 (no sharp cut-off); inconclusive = no clear call, values can overlap the other calls; inactive = mostly above about 0.92. The list shows a part of the results.
# Test: chemical genetic growth profiling, strain panel (AID 1159580);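 note: tested at 20 µM; growth read once vehicle control cultures reached saturation at 30 °C; 1 = growth at the plate median or of vehicle wells; lower values mean less growth of the strain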
# Conditions: S. cerevisiae deletion strains, growth OD
smiles,measurement,setting,value
CCC(C)[C@H]1O[C@]2(C=C[C@@H]1C)C[C@@H]1C[C@@H](C/C=C(\C)[C@@H](OC3C[C@H](OC)C(O[C@H]4C[C@H](OC)[C@@H](O)[C@H](C)O4)[C@H](C)O3)[C@@H](C)/C=C/C=C3\CO[C@@H]4[C@H](O)C(C)=C[C@@H](C(=O)O1)[C@]34O)O2 (some centres not stated),normalized growth,"locus YAL013W, strain DEP1, stronger effect = lower value",0.804 (active)
same,normalized growth,"locus YAL021C, strain ccr4, stronger effect = lower value",0.919 (inactive)
same,normalized growth,"locus YAL026C, strain drs2, stronger effect = lower value",0.954 (inactive)
same,normalized growth,"locus YAL030W, strain snc1, stronger effect = lower value",0.984 (inactive)
same,normalized growth,"locus YBL061C, strain skt5, stronger effect = lower value",0.964 (inactive)
same,normalized growth,"locus YBR009C, strain hhf1, stronger effect = lower value",0.809 (active)
same,normalized growth,"locus YBR021W, strain FUR4, stronger effect = lower value",0.838 (active)
same,normalized growth,"locus YBR023C, strain chs3, stronger effect = lower value",0.889 (active)
same,normalized growth,"locus YBR171W, strain sec66, stronger effect = lower value",1 (inactive)
same,normalized growth,"locus YBR229C, strain ROT2, stronger effect = lower value",0.997 (inactive)
same,normalized growth,"locus YBR231C, strain swc5, stronger effect = lower value",0.947 (inactive)
same,normalized growth,"locus YBR279W, strain paf1, stronger effect = lower value",0.882 (active)
same,normalized growth,"locus YCL011C, strain gbp2, stronger effect = lower value",0.817 (active)
same,normalized growth,"locus YCL016C, strain dcc1, stronger effect = lower value",0.86 (active)
same,normalized growth,"locus YCL029C, strain bik1, stronger effect = lower value",0.889 (active)
same,normalized growth,"locus YCL061C, strain MRC1, stronger effect = lower value",0.976 (inactive)
same,normalized growth,"locus YCL069W, strain vba3, stronger effect = lower value",0.898 (active)
same,normalized growth,"locus YCR088W, strain abp1, stronger effect = lower value",0.981 (inactive)
same,normalized growth,"locus YDL005C, strain med2, stronger effect = lower value",0.971 (inactive)
same,normalized growth,"locus YDL035C, strain GPR1, stronger effect = lower value",0.847 (active)
same,normalized growth,"locus YDL040C, strain nat1, stronger effect = lower value",0.983 (inactive)
same,normalized growth,"locus YDL074C, strain BRE1, stronger effect = lower value",0.669 (active)
same,normalized growth,"locus YDL101C, strain DUN1, stronger effect = lower value",0.933 (inactive)
same,normalized growth,"locus YDL134C, strain PPH21, stronger effect = lower value",0.853 (active)
same,normalized growth,"locus YDL185W, strain tfp1, stronger effect = lower value",1.02 (inactive)
same,normalized growth,"locus YDL192W, strain arf1, stronger effect = lower value",0.847 (active)
same,normalized growth,"locus YDR001C, strain nth1, stronger effect = lower value",0.996 (inactive)
same,normalized growth,"locus YDR069C, strain doa4, stronger effect = lower value",1.02 (inactive)
same,normalized growth,"locus YDR101C, strain arx1, stronger effect = lower value",0.959 (inactive)
same,normalized growth,"locus YDR137W, strain rgp1, stronger effect = lower value",0.499 (active)
same,normalized growth,"locus YDR159W, strain sac3, stronger effect = lower value",0.915 (inactive)
same,normalized growth,"locus YDR162C, strain NBP2, stronger effect = lower value",0.769 (active)
same,normalized growth,"locus YDR195W, strain ref2",1.32 [resistant] (active)
same,normalized growth,"locus YDR297W, strain sur2, stronger effect = lower value",0.989 (inactive)
same,normalized growth,"locus YDR318W, strain mcm21, stronger effect = lower value",0.853 (active)
same,normalized growth,"locus YDR334W, strain swr1, stronger effect = lower value",0.982 (inactive)
same,normalized growth,"locus YDR335W, strain msn5, stronger effect = lower value",0.996 (inactive)
same,normalized growth,"locus YDR388W, stronger effect = lower value",0.857 (active)
same,normalized growth,"locus YDR392W, strain spt3, stronger effect = lower value",0.855 (inactive)
same,normalized growth,"locus YDR502C, strain sam2, stronger effect = lower value",0.841 (active)
same,normalized growth,"locus YEL003W, strain gim4, stronger effect = lower value",0.928 (inactive)
same,normalized growth,"locus YEL037C, strain rad23, stronger effect = lower value",0.973 (inactive)
same,normalized growth,"locus YEL061C, strain CIN8 (second series), stronger effect = lower value",0.973 (inactive)
same,normalized growth,"locus YEL061C, strain CIN8, stronger effect = lower value",0.933 (inactive)
same,normalized growth,"locus YER015W, strain faa2, stronger effect = lower value",0.957 (inactive)
same,normalized growth,"locus YER016W, strain bim1, stronger effect = lower value",0.911 (active)
same,normalized growth,"locus YER110C, stronger effect = lower value",1.03 (inactive)
same,normalized growth,"locus YER111C, strain swi4, stronger effect = lower value",0.997 (inactive)
same,normalized growth,"locus YER155C, strain BEM2 (second series), stronger effect = lower value",1.07 (inactive)
same,normalized growth,"locus YER155C, strain BEM2, stronger effect = lower value",0.966 (inactive)
same,normalized growth,"locus YER167W, strain BCK2, stronger effect = lower value",0.913 (inactive)
same,normalized growth,"locus YFR010W, strain ubp6, stronger effect = lower value",1 (inactive)
same,normalized growth,"locus YGL078C, strain dbp3, stronger effect = lower value",1.01 (inactive)
same,normalized growth,"locus YGL086W, strain mad1, stronger effect = lower value",0.8 (active)
same,normalized growth,"locus YGL167C, strain pmr1, stronger effect = lower value",1.01 (inactive)
same,normalized growth,"locus YGL173C, strain kem1, stronger effect = lower value",0.967 (inactive)
same,normalized growth,"locus YGL227W, strain vid30, stronger effect = lower value",1 (inactive)
same,normalized growth,"locus YGL240W, strain doc1, stronger effect = lower value",1.06 (inactive)
same,normalized growth,"locus YGL248W, strain PDE1, stronger effect = lower value",0.797 (active)
same,normalized growth,"locus YGL253W, strain hxk2, stronger effect = lower value",0.743 (active)
same,normalized growth,"locus YGR135W, strain pre9, stronger effect = lower value",1.03 (inactive)
same,normalized growth,"locus YGR252W, strain gcn5, stronger effect = lower value",0.939 (inactive)
same,normalized growth,"locus YHR013C, strain ard1, stronger effect = lower value",0.847 (inactive)
same,normalized growth,"locus YHR027C, strain rpn1, stronger effect = lower value",0.977 (inactive)
same,normalized growth,"locus YHR030C, strain SLT2, stronger effect = lower value",0.865 (active) and 0.98 (inactive)
same,normalized growth,"locus YHR079C, strain IRE1 (second series), stronger effect = lower value",0.87 (active)
same,normalized growth,"locus YHR079C, strain IRE1, stronger effect = lower value",0.966 (inactive)
same,normalized growth,"locus YHR094C, strain hxt1, stronger effect = lower value",1.01 (inactive)
same,normalized growth,"locus YHR129C, strain ARP1, stronger effect = lower value",0.814 (active)
same,normalized growth,"locus YHR142W, strain chs7, stronger effect = lower value",0.864 (active)
same,normalized growth,"locus YHR200W, strain rpn10, stronger effect = lower value",1.01 (inactive)
same,normalized growth,"locus YIL066C, strain RNR3, stronger effect = lower value",0.742 (active)
same,normalized growth,"locus YIL073C, strain SPO22, stronger effect = lower value",0.817 (inactive)
same,normalized growth,"locus YIL125W, strain kgd1, stronger effect = lower value",0.994 (inactive)
same,normalized growth,"locus YIR030C, strain dcg1, stronger effect = lower value",0.904 (active)
same,normalized growth,"locus YJL092W, strain hpr5, stronger effect = lower value",0.967 (inactive)
same,normalized growth,"locus YJL095W, strain BCK1 (second series), stronger effect = lower value",0.891 (active)
same,normalized growth,"locus YJL095W, strain BCK1, stronger effect = lower value",0.722 (active) and 0.976 (inactive)
same,normalized growth,"locus YJL115W, strain asf1, stronger effect = lower value",1 (inactive)
same,normalized growth,"locus YJL129C, strain trk1, stronger effect = lower value",0.955 (inactive)
same,normalized growth,"locus YJL134W, strain LCB3, stronger effect = lower value",1.01 (inactive)
same,normalized growth,"locus YJL154C, strain vps35, stronger effect = lower value",1 (inactive)
same,normalized growth,"locus YJL164C, strain tpk1, stronger effect = lower value",0.795 (active)
same,normalized growth,"locus YJL166W, strain qcr8, stronger effect = lower value",0.916 (inactive)
same,normalized growth,"locus YJL168C, strain set2, stronger effect = lower value",1.02 (inactive)
same,normalized growth,"locus YJL187C, strain SWE1 (second series), stronger effect = lower value",0.791 (active)
same,normalized growth,"locus YJL187C, strain SWE1, stronger effect = lower value",0.951 (inactive)
